Structures are written as SMILES. About 79,000 compounds went through this panel and 15% of them were active in at least one assay; those are over-represented in the sample as a whole. The source made the active and inactive calls. No stated cut-off is given here; in the data, active means growth inhibition above about 70%; inactive means the rest.

One test in a line: NCI Yeast Anticancer Drug Screen. Data for the mec2-1 strain (AID 157). The settings on record: S. cerevisiae mec2-1 strain, at 5.0 µM (retest, dose inferred, filed as 0.5), stronger effect = higher value. Here is the method:
Growth inhibition of yeast strains with defined genetic alterations is measured as a screen for potential anti-cancer activity. Selected strains with alterations in DNA damage repair or cell cycle control were exposed to compounds and growth inhibition was measured relative to vehicle treated controls. The strain used in this assay is mec2-1
In the case of `C[C@]12Cc3cn4ncnc4nc3CC1CC[C@@H]1[C@@H]2CC[C@]2(C)C(O)CC[C@@H]12` (stereo not given in full), the growth inhibition is 24% (inactive). For `C[C@]12CCCC[C@@H]1CC[C@@H]1[C@@H]2C(=O)C[C@@]2(C)[C@H]1CC[C@]2(C)O`, the growth inhibition is 0% (inactive). `Oc1c(Cl)c(Cl)cc(Cl)c1Cl`: the growth inhibition was 7% (inactive). Still for that read-out and setting: as for `[Hg][c]1ccccc1`, the figure is 99% (active); as for `O=P(Oc1ccccc1)(Oc1ccccc1)Oc1ccccc1Cl`, 3% (inactive). Take `CNC1C(O)CC(OC2C/C=C(\C)C/C(C)=C/C=C/CCC(C)CNC(=O)/C=C/C=C/C2C)OC1C` (stereo not given): the growth inhibition is 19% (inactive). With `O=C1c2ccccc2C[CH]1[Hg][Cl]` (stereo not given), the growth inhibition was 100% (active).

Consider `CC(=O)OC1CC[C@@]2(C)C(=CC[C@@H]3[C@@H]2CC[C@]2(C)C(OC(C)=O)[C@H](n4ccnc4)C[C@@H]32)C1` (stereo not given in full), for which the growth inhibition is 8% (inactive).

For the molecule `CC(c1ccccc1)N1O[C@]12CC[C@@]1(C)C(CCCC13OCCO3)C2` (stereo not given in full), the growth inhibition was 97% (active).

Still in this test, the particulars now being: S. cerevisiae mec2-1 strain, at 50.0 µM (retest, dose inferred, filed as 5.0), stronger effect = higher value.
Turning to `C[C@]12Cc3cn4ncnc4nc3CC1CC[C@@H]1[C@@H]2CC[C@]2(C)C(O)CC[C@@H]12` (stereo not given in full), the growth inhibition was 99% (active). Consider `C[C@]12CCCC[C@@H]1CC[C@@H]1[C@@H]2C(=O)C[C@@]2(C)[C@H]1CC[C@]2(C)O`, for which the growth inhibition was 99% (active). As for `Oc1c(Cl)c(Cl)cc(Cl)c1Cl`, the growth inhibition is 97% (active). Regarding `[Hg][c]1ccccc1`, the growth inhibition is 100% (active). Regarding `O=P(Oc1ccccc1)(Oc1ccccc1)Oc1ccccc1Cl`, the growth inhibition is -8% (inactive). As for `CNC1C(O)CC(OC2C/C=C(\C)C/C(C)=C/C=C/CCC(C)CNC(=O)/C=C/C=C/C2C)OC1C` (stereo not given), the growth inhibition was 100% (active).

For the molecule `O=C1c2ccccc2C[CH]1[Hg][Cl]` (stereo not given), the growth inhibition was 100% (active). On to `CC(=O)OC1CC[C@@]2(C)C(=CC[C@@H]3[C@@H]2CC[C@]2(C)C(OC(C)=O)[C@H](n4ccnc4)C[C@@H]32)C1` (stereo not given in full), for which the growth inhibition was 52% (inactive). Turning to `CC(c1ccccc1)N1O[C@]12CC[C@@]1(C)C(CCCC13OCCO3)C2` (stereo not given in full), the growth inhibition was 99% (active).

The same test, now with this note: S. cerevisiae mec2-1 strain, at 50.0 µM, stronger effect = higher value.
Regarding `C[C@]12Cc3cn4ncnc4nc3CC1CC[C@@H]1[C@@H]2CC[C@]2(C)C(O)CC[C@@H]12` (stereo not given in full), the growth inhibition is 95% (active).

Consider `C[C@]12CCCC[C@@H]1CC[C@@H]1[C@@H]2C(=O)C[C@@]2(C)[C@H]1CC[C@]2(C)O`, for which the growth inhibition is 99% (active). Regarding `[Br][Co][Br].[NH-]CC[NH-].[NH-]CC[NH-]`, the growth inhibition was 15.6% (inactive). In the case of `C1N2CN3CN1CN(C2)C3.[Cu+2]`, the growth inhibition is -9.85% (inactive). The same measure, in the same setting: the result for `CC[n+]1c(-c2ccccc2)c2cc(N)ccc2c2ccc(N)cc21` (tested in a mixture with another compound) reads 88.8% (active). Regarding `CCOP(=O)(OCC)/C(C#N)=C(\C)c1ccco1`, the growth inhibition was -28.9% (inactive). Regarding `Oc1c(Cl)c(Cl)cc(Cl)c1Cl`, the growth inhibition is 68.9% (inactive). On to `[Hg][c]1ccccc1`, for which the growth inhibition is 99.7% (active). As for `CC(C)(C)c1ccc(O)cc1`, the growth inhibition is -29.8% (inactive). As to `O=P(Oc1ccccc1)(Oc1ccccc1)Oc1ccccc1Cl`, the growth inhibition is 0.05% (inactive). For `CC(=O)C1(c2ccccc2)CCCN(C)CC1` (stereo not given), the growth inhibition was -8.95% (inactive). Take `CNC1C(O)CC(OC2C/C=C(\C)C/C(C)=C/C=C/CCC(C)CNC(=O)/C=C/C=C/C2C)OC1C` (stereo not given): the growth inhibition is 63.1% (inactive).

`O=C1c2ccccc2C[CH]1[Hg][Cl]` (stereo not given): the growth inhibition is 99.5% (active). On the same count and under the same terms, as for `CC(=O)OC1CC[C@@]2(C)C(=CC[C@@H]3[C@@H]2CC[C@]2(C)C(OC(C)=O)[C@H](n4ccnc4)C[C@@H]32)C1` (stereo not given in full), the figure is 62.8% (inactive); as for `CC(c1ccccc1)N1O[C@]12CC[C@@]1(C)C(CCCC13OCCO3)C2` (stereo not given in full), 94% (active); as for `CCC1(c2c(F)c(F)c(N)c(F)c2F)CCC(=O)NC1=O` (stereo not given), -6.25% (inactive). `O=C(CCl)N(CCO)CCO`: the growth inhibition is 1.5% (inactive).

For `[O-][N+]12CCCCC1C1CC(C2)C2CCCC(c3ccccc3)N2C1` (stereo not given), the growth inhibition is -25.1% (inactive).

For `CCOC(=O)C(CC(C)C)NC(=O)C(N)Cc1ccc(N(CCCl)CCCl)cc1` (stereo not given), the growth inhibition was -8.9% (inactive). Regarding `CC(OC(N)=O)C(F)(F)C(F)F` (stereo not given), the growth inhibition was -9.15% (inactive).

Take `CCCCN1C(=O)C(=C/C=C/C=C2\Oc3ccccc3N2CCCS(=O)(=O)O)C(=O)N(CCCC)C1=S`: the growth inhibition is 2.9% (inactive). On the same count and under the same terms, as for `Cc1cc(Cc2cc(C)c(NC(=O)C(=O)C3C(=O)NC(=S)NC3=O)c(C(C)C)c2)cc(C(C)C)c1NC(=O)C(=O)C1C(=O)NC(=S)NC1=O`, the figure is -8% (inactive).
